{
  "source": "PubChem BioAssay AID651847",
  "about": "(Broad Institute, 2012)",
  "assay": "dose response, V. cholerae BH1651, dry powder (AID 651847)",
  "conditions": "V. cholerae BH1651 luxOD47E, luciferase light induction, 6 h; at 80 µM (top of the series) unless noted",
  "note": "Where “and” joins values, the source holds several entries; their conditions need not be identical. Equal entries are not always repeated. Inconclusive results are not listed. Values without a mark were called inactive. Calls of active or inactive are those of the source. The rule behind the calls is not given here.",
  "data": [
    {"smiles": "O=C(Cc1cccc(OC(F)(F)F)c1)NC1CCCC1", "values": [
      {"measurement": "activation (light induction)", "result": 0, "unit": "%"}
    ]},
    {"smiles": "O=C(Cc1ccc(-c2ccccc2)cc1)NC1CC1", "values": [
      {"measurement": "activation (light induction)", "result": "25% (active)"}
    ]},
    {"smiles": "CS(=O)(=O)c1ccc(CC(=O)NC2CCCC2)cc1", "values": [
      {"measurement": "activation (light induction)", "result": -25, "unit": "%"}
    ]},
    {"smiles": "c1ccc(Cn2nnnc2NCc2ccc(N3CCCC3)cc2)cc1", "values": [
      {"measurement": "activation (light induction)", "result": 0, "unit": "%"}
    ]},
    {"smiles": "CCn1nccc1NCc1ccc(N2CCCC2)cc1", "values": [
      {"measurement": "activation (light induction)", "result": 12.5, "unit": "%"}
    ]},
    {"smiles": "CCn1nnnc1NCc1cccc(N2CCCC2)c1", "values": [
      {"measurement": "activation (light induction)", "result": -33.3, "unit": "%"}
    ]},
    {"smiles": "CCn1nnnc1NCc1ccc(N2CCCCC2)cc1", "values": [
      {"measurement": "activation (light induction)", "result": "0% [at 28.5 µM]"}
    ]},
    {"smiles": "O=C(Cc1ccc(-c2ccccc2)cc1)NC1CCCCC1", "values": [
      {"measurement": "activation (light induction)", "result": -12.5, "unit": "%"}
    ]},
    {"smiles": "CCn1nnc(NCc2ccc(C)cc2)n1", "values": [
      {"measurement": "activation (light induction)", "result": 16.7, "unit": "%"}
    ]},
    {"smiles": "CCn1nnnc1NCc1cccc(OC)c1", "values": [
      {"measurement": "activation (light induction)", "result": -25, "unit": "%"}
    ]},
    {"smiles": "O=C(Cc1cccc(F)c1)NC1CCCC1", "values": [
      {"measurement": "activation (light induction)", "result": 0, "unit": "%"}
    ]},
    {"smiles": "CCn1nnnc1NCc1ccc(N2CCCC2)cc1", "values": [
      {"measurement": "activation (light induction)", "result": -12.5, "unit": "%"}
    ]},
    {"smiles": "COc1ccc(CC(=O)NC2CCCC2)cc1", "values": [
      {"measurement": "activation (light induction)", "result": 12.5, "unit": "%"}
    ]},
    {"smiles": "CCn1nnc(CCc2ccc(N3CCCC3)cc2)n1", "values": [
      {"measurement": "activation (light induction)", "result": -25, "unit": "%"}
    ]},
    {"smiles": "CCc1ccccc1NCc1ccc(N2CCCC2)cc1", "values": [
      {"measurement": "activation (light induction)", "result": -16.7, "unit": "%"}
    ]},
    {"smiles": "CC(C)c1ccc(CNc2nnnn2C)cc1", "values": [
      {"measurement": "activation (light induction)", "result": 37.5, "unit": "%"}
    ]},
    {"smiles": "CCn1nnnc1CCc1ccc(N2CCCC2)cc1", "values": [
      {"measurement": "activation (light induction)", "result": -12.5, "unit": "%"}
    ]},
    {"smiles": "CC1(NC(=O)Cc2ccc(-c3ccccc3)cc2)COC1", "values": [
      {"measurement": "activation (light induction)", "result": 0, "unit": "%"}
    ]},
    {"smiles": "Cc1ccccc1CC(=O)NC1CCCC1", "values": [
      {"measurement": "activation (light induction)", "result": 12.5, "unit": "%"}
    ]},
    {"smiles": "CCCn1nnnc1NCc1ccc(C(C)C)cc1", "values": [
      {"measurement": "activation (light induction)", "result": 50, "unit": "%"}
    ]},
    {"smiles": "CCC(CC)NC(=O)Cc1ccc(-c2ccccc2)cc1", "values": [
      {"measurement": "activation (light induction)", "result": -16.7, "unit": "%"}
    ]},
    {"smiles": "CCn1nccc1/N=C/c1ccc(N2CCCC2)cc1", "values": [
      {"measurement": "activation (light induction)", "result": 0, "unit": "%"}
    ]},
    {"smiles": "O=C(Cc1ccccc1F)NC1CCCC1", "values": [
      {"measurement": "activation (light induction)", "result": -12.5, "unit": "%"}
    ]},
    {"smiles": "CC(C)NC(=O)Cc1ccc(-c2ccccc2)cc1", "values": [
      {"measurement": "activation (light induction)", "result": 25, "unit": "%"}
    ]},
    {"smiles": "O=C(Cc1ccc(-c2ccccc2)cc1)NC1CCCC1", "values": [
      {"measurement": "activation (light induction)", "result": 0, "unit": "%"}
    ]},
    {"smiles": "CCCCn1nnnc1NCc1ccc(N2CCCC2)cc1", "values": [
      {"measurement": "activation (light induction)", "result": -25, "unit": "%"}
    ]},
    {"smiles": "O=C(Cc1ccccc1C(F)(F)F)NC1CCCC1", "values": [
      {"measurement": "activation (light induction)", "result": 0, "unit": "%"}
    ]},
    {"smiles": "O=C(Cc1ccc(-c2ccccc2)cc1)NC1CCOCC1", "values": [
      {"measurement": "activation (light induction)", "result": -12.5, "unit": "%"}
    ]},
    {"smiles": "O=C(NCc1ccc(-c2ccccc2)cc1)C1CCCC1", "values": [
      {"measurement": "activation (light induction)", "result": 12.5, "unit": "%"}
    ]},
    {"smiles": "CCCn1nnnc1NCc1ccc(N2CCCC2)cc1", "values": [
      {"measurement": "activation (light induction)", "result": -25, "unit": "%"}
    ]},
    {"smiles": "c1ccc(Cn2nnc(NCc3ccc(N4CCCC4)cc3)n2)cc1", "values": [
      {"measurement": "activation (light induction)", "result": -50, "unit": "%"}
    ]},
    {"smiles": "c1ccc(-n2nnnc2NCc2ccc(N3CCCC3)cc2)cc1", "values": [
      {"measurement": "activation (light induction)", "result": 37.5, "unit": "%"}
    ]},
    {"smiles": "Cc1ccc(Cn2nnnc2NCc2ccc(N3CCCC3)cc2)cc1", "values": [
      {"measurement": "activation (light induction)", "result": -12.5, "unit": "%"}
    ]},
    {"smiles": "Cn1nnnc1NCc1ccc(N2CCCC2)cc1", "values": [
      {"measurement": "activation (light induction)", "result": -25, "unit": "%"}
    ]},
    {"smiles": "CCn1nnnc1NCc1ccccc1N1CCCC1", "values": [
      {"measurement": "activation (light induction)", "result": 0, "unit": "%"}
    ]},
    {"smiles": "CCCn1nnnc1NCc1ccccc1Cl", "values": [
      {"measurement": "activation (light induction)", "result": 25, "unit": "%"}
    ]},
    {"smiles": "CCC(C)NC(=O)Cc1ccc(-c2ccccc2)cc1", "note": "(stereo not given)", "values": [
      {"measurement": "activation (light induction)", "result": 0, "unit": "%"}
    ]},
    {"smiles": "CC(C)(C)OC(=O)N1CC(NC(=O)Cc2ccc(-c3ccccc3)cc2)C1", "values": [
      {"measurement": "activation (light induction)", "result": 0, "unit": "%"}
    ]},
    {"smiles": "O=C(Cc1ccc(-c2ccccc2)cc1)NC1CCC1", "values": [
      {"measurement": "activation (light induction)", "result": 0, "unit": "%"}
    ]},
    {"smiles": "CCn1nnnc1NCc1ccc(C(C)C)cc1", "values": [
      {"measurement": "activation (light induction)", "result": "-4.17% and 0%"}
    ]}
  ]
}
